Reference: PubChem BioAssay AID605 (National Center for Advancing Translational Sciences (NCATS), 2007)
Screen size: about 71,000 compounds; about 35 (0.05%) were called active. Calls come from the whole dose curve; as a rule, active = well fitted curve in the direction sought with a large enough effect; inconclusive = small, poorly fitted or top-dose-only effect, or effect the other way; inactive = flat fitted curve, though single readings scatter. Only a sample is shown.

molecular target: tRNA threonylcarbamoyladenosine biosynthesis protein TsaE (Escherichia coli (strain K12)) (UniProt P0AF67); assay: qHTS Assay for Inhibitors of YjeE; conditions: purified YjeE enzyme, qHTS inhibition assay
Method: NIH Molecular Libraries Screening Centers Network [MLSCN]
NIH Chemical Genomics Center [NCGC]
Assay Provider: Eric Brown, McMaster University
YjeE is an essential E.coli protein of unknown function that binds adenosine diphosphate (ADP). A complex of YjeE and BODIPY Texas Red-labeled ADP probe (Invitrogen, catalog number A22359) is incubated with library members. Inhibitors of YjeE-ADP binding are detected by a decrease in the fluorescence polarization (FP) of the fluorophore. Purified YjeE was supplied by Chand Mangat and Eric Brown, McMaster University.
NCGC Assay Protocol Summary:
2 uM probe/10 uM YjeE in columns 1, 2, 5-48. Titration of ADP control (from 40 mM, then 1:2) pin-transferred to top half of column 2. Column 1 and bottom half of column 2 are neutral.
Two and a half uL of reagents were dispensed to 1536-well Greiner black plates. Compounds and controls (20 nL) were transferred via Kalypsys PinTool. The plates were incubated for 15 min at room temperature, and then read on ViewLux (Perkin-Elmer) High-throughput CCD imager using BODIPY polarization filter set and 30 seconds exposure time. During dispense, reagent bottle was kept submerged into 4 deg C water bath and all liquid lines were covered with aluminum foil to minimize probe and protein degradation.
Keywords: NIH Roadmap, MLSCN, MLI, MLSMR, qHTS, NCGC, YjeE

Compound	outcome
Oc1ccc(O)c2c(O)cccc12	inactive
Cc1ccc(S(=O)(=O)NC(=O)N2CCCC(C)(C)C2)cc1	inactive
C=CCOC(=O)COCCC(C)C	inactive
CCC1=C/C(=C\c2ccc3c(c2)OCO3)C(=O)S1	inactive
COC(=O)N1CCC[C@@]2(CCN(C(=O)NC(C)C)C2)C1	inactive
O=S(=O)(NCc1ccccc1Cl)c1cnc[nH]1	inactive
CCCCn1c(SCC(=O)N2CCC(C(=O)OCC)CC2)nc2cc(S(N)(=O)=O)ccc21	inactive
CCCC(Cl)CCCC(Cl)CCC(Cl)CCC(Cl)CCC(Cl)CCCC(Cl)CCC (stereo not given)	inactive
Nc1ccccc1N	inactive
N[C@@H](C(=O)O)c1ccc(P(=O)(O)O)cc1	inactive
CC(=O)OC(C(=O)NCCc1ccccc1)c1cccnc1 (stereo not given)	inactive
COCc1[nH]nc2c1C(C1C=CCCC1)C(C#N)=C(N)O2 (stereo not given)	inactive
O=C(c1csnn1)N1CCC[C@@]2(CCN(Cc3nccs3)C2)C1	inactive
COc1cc(Cl)c(C)cc1NC(=O)CSc1nnc(-c2ccco2)n1CC(C)C	inactive
O=C(Nc1cccc(F)c1)N1CC2(CCN(C(=O)c3csnn3)CC2)C1	inactive
Cc1cccc(CNc2cc(-c3ccccc3Cl)ncn2)c1	inactive
COC(=O)[C@@H]1[C@H]2C[C@H]3c4[nH]c5cc(OC)ccc5c4CCN3C[C@@H]2C[C@@H](OC(=O)c2cc(OC)c(OC)c(OC)c2)[C@@H]1OC	inactive
CCOc1ccccc1NC(=O)C1CCN(S(=O)(=O)c2c(C)nn(C)c2C)CC1	inactive
C=CCN1C(=O)C(O)(CC(=O)c2ccc(Cl)cc2)c2ccccc21 (stereo not given)	inactive
CS(=O)(=O)N1CCCC(C(=O)N2CCOCC2)C1 (stereo not given)	inactive
Clc1ccccc1-c1cc(NCCN2CCOCC2)ncn1	inactive
CCc1cc2c(=O)c(-c3ccon3)c(N)oc2cc1OC	inactive
CCn1c(SCC(=O)Nc2cc(C)ccc2C)nnc1-c1cnccn1	inactive
CC1=C(C(=O)OCc2ccccc2)C(c2ccc(C(F)(F)F)cc2)NC(=O)N1CCCCCC(=O)O (stereo not given)	inactive

Compound	outcome
COC(=O)[C@@]1(C)C=C[C@@H](Cc2ccccc2)N1C(C)=O	inactive
O=C(Cn1cc(C(=O)c2cccs2)c2ccccc21)NCc1cccs1	inactive
O=C(c1cnccn1)N1CCC[C@@]2(CCN(Cc3ccncc3)C2)C1	inactive
COC(=O)CCCCCN1C(=O)NC(c2ccc(-c3ccccc3)cc2)C(C(=O)OCc2ccccc2)=C1C (stereo not given)	inactive
Cc1ccc(Br)cc1	inactive
O=C1CC(N2CCN(C(c3ccccc3)c3ccccc3)CC2)C(=O)N1 (stereo not given)	inactive
CCOc1ccc(C(=O)N(Cc2ccc(N(C)C)cc2)C2CCS(=O)(=O)C2)cc1 (stereo not given)	inactive
C/C(=C\C(=O)c1ccccc1)Nc1cccc(O)c1	inactive
Cc1cc2nc3c(=O)[nH]c(=O)nc-3n(C[C@H](O)[C@H](O)[C@H](O)CO)c2cc1C	inactive
O=C(O)c1ccc(C(=O)c2ccccc2C(=O)O)cc1C(=O)O	inactive
Cc1ccc(-c2c3c(=O)n(C)c(=O)n(C)c3cn2-n2cnnc2)cc1	inactive
C=CC(=O)OCCOCCOCCOCCOC(=O)C=C	inactive
CCOc1ccc2c(c1)cc(CN(C(=O)CC)C1CCCCC1)c1nnnn12	inactive
Cc1nc2cnc(N3CCNCC3)nc2n(Cc2ccc(F)cc2)c1=O	inactive
COc1ccc2c(=O)cc(-c3ccccc3)oc2c1O	inactive
C=CCn1c(SCc2csc(C)n2)nc2scc(-c3ccc(C)o3)c2c1=O	inactive
C=CC(=C)CCC=C(C)C	inactive
Cc1ccc(NC(=O)N2CCC(C(=O)NCc3ccc(F)cc3)CC2)cc1	inactive
O=C(NCc1ccccc1)[C@H]1C[C@@H]1[C@H](NP(=O)(c1ccccc1)c1ccccc1)c1ccccc1	inactive
O=C1C(c2[nH]c3ccccc3c2O)=Nc2ccccc21	inactive
COc1c(C)c2c(c(O)c1C/C=C(\C)CCC(=O)O)C(=O)OC2	inactive
Fc1ccc2nc(-c3ccccc3)nc(SCc3nnc(-c4ccccc4)o3)c2c1	inactive
Cc1cc(Cl)ccc1OCC(=O)Oc1c(Cl)c(Cl)c(Cl)c(Cl)c1Cl	inactive
CCN(CC)CCCCn1c(-c2ccccc2)nc2c(N3CCOCC3)nc(C)nc21	inactive

Compound	outcome
CCNC(=O)CCc1nc(-c2ccc(C(C)(C)C)cc2)no1	inactive
c1cncc(CNc2ccnc(-c3ccc4c(c3)OCO4)n2)c1	inactive
Cc1cc(C)c2c(c1)c(C)cc1nnc(SCC(=O)NCc3ccco3)n12	inactive
Cc1ccc(-c2noc(-c3ccccc3C(=O)NCC3CCCO3)n2)cc1 (stereo not given)	inactive
c1ccc2c(c1)-c1ccccc1C2N1CC2CCC(CC2)C1	inactive
CCC(=O)Nc1ccc(C(=O)Nc2ccc3c(c2)C(=O)N(CC2CCCO2)C3=O)cc1 (stereo not given)	inactive
CSCC[C@H](NC(=O)NCc1cccs1)C(=O)O	inactive
Cc1cccn2c(=O)c3cc(C(=O)N4COCC4(C)C)n(C)c3nc12	inactive
CCC[C@@H]1C[C@@]1(CCC)[C@@H](NC(=O)c1ccccc1)c1ccc(C(=O)OC)cc1	inactive
Cc1nc(CNS(=O)(=O)c2ccc(Oc3ccccc3)cc2)cs1	inactive
O=C(c1csnn1)N1CCC2(CCN(Cc3nccs3)CC2)CC1	inactive
CC1(C)CCCC2=C1CC1C(=O)N(c3ccccc3)C(=O)C1C2 (stereo not given)	inactive
COc1ccc(-c2cc(C(=O)NC(C(=O)O)C(C)C)c(C)o2)cc1OC (stereo not given)	inactive
Cc1ccc(-c2nnn(CC(=O)N(CCO)C(C(=O)NC(C)(C)C)c3ccncc3)n2)cc1 (stereo not given)	inactive
Cc1ccc(NC(=O)CCNS(=O)(=O)c2ccc3c(c2)oc(=O)n3C)cc1C	inactive
CCC/C=C(\CCC)C(NC(=O)Cc1ccccc1)c1ccc(C(=O)OC)cc1 (stereo not given)	inactive
O=C1CC(c2cccc(Br)c2)C2=C(CCCC2=O)N1 (stereo not given)	inactive
COc1ccc(-c2nc3cnc(Oc4ccccc4)nc3n(Cc3cccs3)c2=O)cc1	inactive
Oc1c(CN2CCOCC2)ccc(CN2CCOCC2)c1O	inactive
CC(=O)CSc1nnc(CSc2ncccn2)n1C1CCCCC1	inactive
CCN1CCN(C(=O)CN(C)S(=O)(=O)c2ccc(OC)cc2)CC1	inactive
CCOc1ccc(S(=O)(=O)n2ccnc2)c2ccccc12	inactive
